Test results as given in PubChem BioAssay AID1159580 (chemical genetic matrix, 2015).
Where “and” joins values, the source holds several entries; their conditions need not be identical. Identical values can stand only once. Screen size: about 5,500 compounds; about 2,000 (36%) were called active. Not shown: some 18% with an inconclusive outcome. Cut-off read from the data, not from the text of the source: active = normalized growth mostly below about 0.91 (no sharp cut-off); inconclusive = no clear call, values can overlap the other calls; inactive = mostly above about 0.92. The list shows a part of the results.

Test: chemical genetic growth profiling, strain panel (AID 1159580);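 note: tested at 20 µM; growth read once vehicle control cultures reached saturation at 30 °C; 1 = growth at the plate median or of vehicle wells; lower values mean less growth of the strain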
Conditions: S. cerevisiae deletion strains, growth OD

Measured: normalized growth

COc1ccc(C(CN(C)C)C2(O)CCCCC2)cc1 (stereo unspecified)
inactive: locus YAL013W, strain DEP1, active compounds read low 1.01 | locus YAL021C, strain ccr4, active compounds read low 0.976 | locus YAL026C, strain drs2, active compounds read low 0.995 | locus YAL030W, strain snc1, active compounds read low 0.988 | locus YBL061C, strain skt5, active compounds read low 0.992 | locus YBR009C, strain hhf1, active compounds read low 1.01 | locus YBR021W, strain FUR4, active compounds read low 1.02 | locus YBR023C, strain chs3, active compounds read low 1.01 | locus YBR171W, strain sec66, active compounds read low 0.982 | locus YBR229C, strain ROT2, active compounds read low 1.01 | locus YBR231C, strain swc5, active compounds read low 1.03 | locus YBR279W, strain paf1, active compounds read low 1.01 | locus YCL011C, strain gbp2, active compounds read low 0.994 | locus YCL016C, strain dcc1, active compounds read low 1.01 | locus YCL029C, strain bik1, active compounds read low 0.979 | locus YCL069W, strain vba3, active compounds read low 0.974 | locus YCR088W, strain abp1, active compounds read low 0.99 | locus YDL005C, strain med2, active compounds read low 0.978 | locus YDL035C, strain GPR1, active compounds read low 1.02 | locus YDL040C, strain nat1, active compounds read low 0.962 | locus YDL074C, strain BRE1, active compounds read low 1.03 | locus YDL101C, strain DUN1, active compounds read low 1.02 | locus YDL134C, strain PPH21, active compounds read low 1.02 | locus YDL185W, strain tfp1, active compounds read low 0.997 | locus YDL192W, strain arf1, active compounds read low 0.991 | locus YDR001C, strain nth1, active compounds read low 0.986 | locus YDR069C, strain doa4, active compounds read low 0.973 | locus YDR101C, strain arx1, active compounds read low 0.986 | locus YDR137W, strain rgp1, active compounds read low 0.971 | locus YDR150W, strain NUM1, active compounds read low 1.01 | locus YDR159W, strain sac3, active compounds read low 0.974 | locus YDR162C, strain NBP2, active compounds read low 0.985 | locus YDR195W, strain ref2 0.975 | locus YDR297W, strain sur2, active compounds read low 0.994 | locus YDR318W, strain mcm21, active compounds read low 0.996 | locus YDR334W, strain swr1, active compounds read low 0.97 | locus YDR335W, strain msn5, active compounds read low 0.996 | locus YDR388W, active compounds read low 0.988 | locus YDR392W, strain spt3, active compounds read low 0.985 | locus YDR502C, strain sam2, active compounds read low 0.99 | locus YEL003W, strain gim4, active compounds read low 0.976 | locus YEL037C, strain rad23, active compounds read low 0.974 | locus YEL061C, strain CIN8 (second series), active compounds read low 0.98 | locus YEL061C, strain CIN8, active compounds read low 1.01 | locus YER015W, strain faa2, active compounds read low 1.01 | locus YER016W, strain bim1, active compounds read low 0.972 | locus YER110C, active compounds read low 0.99 | locus YER111C, strain swi4, active compounds read low 0.994 | locus YER155C, strain BEM2 (second series), active compounds read low 0.962 | locus YER155C, strain BEM2, active compounds read low 0.987 | locus YER167W, strain BCK2, active compounds read low 1.01 | locus YFR010W, strain ubp6, active compounds read low 0.987 | locus YGL078C, strain dbp3, active compounds read low 0.989 | locus YGL086W, strain mad1, active compounds read low 0.996 | locus YGL167C, strain pmr1, active compounds read low 0.979 | locus YGL173C, strain kem1, active compounds read low 0.987 | locus YGL227W, strain vid30, active compounds read low 0.988 | locus YGL240W, strain doc1, active compounds read low 0.992 | locus YGL248W, strain PDE1, active compounds read low 1.01 | locus YGL253W, strain hxk2, active compounds read low 0.999 | locus YGR078C, strain PAC10, active compounds read low 1 | locus YGR135W, strain pre9, active compounds read low 0.985 | locus YGR229C, strain SMI1, active compounds read low 1.02 | locus YGR252W, strain gcn5, active compounds read low 0.973 | locus YHR013C, strain ard1, active compounds read low 0.932 | locus YHR027C, strain rpn1, active compounds read low 0.987 | locus YHR030C, strain SLT2, active compounds read low 1.01 and 1 | locus YHR079C, strain IRE1 (second series), active compounds read low 0.99 | locus YHR079C, strain IRE1, active compounds read low 1.01 | locus YHR094C, strain hxt1, active compounds read low 0.997 | locus YHR129C, strain ARP1, active compounds read low 1.01 | locus YHR142W, strain chs7, active compounds read low 0.974 | locus YHR200W, strain rpn10, active compounds read low 0.996 | locus YIL066C, strain RNR3, active compounds read low 1.01 | locus YIL073C, strain SPO22, active compounds read low 1.04 | locus YIL125W, strain kgd1, active compounds read low 0.998 | locus YIR030C, strain dcg1, active compounds read low 0.986 | locus YJL092W, strain hpr5, active compounds read low 0.976 | locus YJL095W, strain BCK1 (second series), active compounds read low 0.984 | locus YJL095W, strain BCK1, active compounds read low 1.01 and 0.997 | locus YJL115W, strain asf1, active compounds read low 0.958 | locus YJL129C, strain trk1, active compounds read low 0.989 | locus YJL134W, strain LCB3, active compounds read low 1.01 | locus YJL154C, strain vps35, active compounds read low 0.974 | locus YJL164C, strain tpk1, active compounds read low 1 | locus YJL166W, strain qcr8, active compounds read low 0.971 | locus YJL168C, strain set2, active compounds read low 0.997 | locus YJL187C, strain SWE1 (second series), active compounds read low 1.01 | locus YJR043C, strain POL32, active compounds read low 1 | locus YJR066W, strain TOR1, active compounds read low 0.979 | locus YJR075W, strain HOC1, active compounds read low 1.02
